Screens from PubChem BioAssay.
Sampled rows, rich in hits. Any-hit rate of the full collection: about 11%.
RORgamma inh: ROR gamma (mouse) transcription inhibition; P51450; Drosophila S2 Gal4-RORgamma UAS-luciferase reporter, 20 h; Potency, µM (titrated, usually from 53.6 µM), without a hit: top-dose activity change, negative = inhibition, most hits filed as inhibitors; hit rate 5.4% among 310,000; note: potency is the fitted concentration of half-maximal effect; % is set by controls: 0 for no effect and ±100 for the full control effect; nearly all actives have a fitted effect of over 60% in size
Target sequence (P51450 whole entry, looked up, the tested form may be a part): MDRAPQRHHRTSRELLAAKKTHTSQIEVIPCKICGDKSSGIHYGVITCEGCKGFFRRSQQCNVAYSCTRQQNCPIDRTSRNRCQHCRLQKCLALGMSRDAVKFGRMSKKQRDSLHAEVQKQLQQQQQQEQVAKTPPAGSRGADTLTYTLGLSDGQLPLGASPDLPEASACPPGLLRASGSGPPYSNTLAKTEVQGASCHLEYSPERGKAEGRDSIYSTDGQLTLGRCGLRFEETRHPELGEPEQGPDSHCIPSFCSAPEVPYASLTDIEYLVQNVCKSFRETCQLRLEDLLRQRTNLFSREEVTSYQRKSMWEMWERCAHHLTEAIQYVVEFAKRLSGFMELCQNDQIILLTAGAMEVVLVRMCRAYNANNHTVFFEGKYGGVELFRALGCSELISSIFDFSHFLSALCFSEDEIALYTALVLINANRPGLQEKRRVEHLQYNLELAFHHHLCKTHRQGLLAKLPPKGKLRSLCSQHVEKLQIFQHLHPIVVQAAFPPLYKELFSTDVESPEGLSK
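A Gal4/UAS one-hybrid system in insect cells: metallothionein-promoter Gal4–ROR gamma fusion plus Photinus luciferase reporter. Copper sulfate 700 uM final, 20 hr ambient incubation, luminescent detection after 10 min with reagent.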
Gal4-VP16 FLuc: inhibits Gal4-VP16 luciferase reporter, ROR gamma counter-screen; Drosophila S2 Gal4-VP16 UAS-luciferase, luminescence, 20 h; Potency, µM (top dose mostly 53.6 µM), for the others: at the highest dose activity, negative = inhibition, usual class: inhibitors; hit rate 3.5% among 310,000; AID 2546;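 note: Gal4-VP16 expression switched on by copper sulfate through the metallothionein promoter; potency is the fitted concentration of half-maximal effect; % is set by controls: 0 for no effect and ±100 for the full control effect; nearly all actives have a fitted effect of over 50% in size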
MCF10A rerep: induces DNA re-replication in MCF 10a normal breast cells; hit rate 2.9% among 350,000; MCF 10A DNA re-replication, Hoechst nuclear intensity, 48 h; Potency, µM (doses to about 46.1 µM), for the others: at the top dose activity, positive = re-replication, actives largely listed as activators; AID 624296; note: potency is the fitted concentration of half-maximal effect; % of control where 0% means no effect; nearly all actives have a fitted effect of over 50% in size
IL-1B inflam inh: inhibitors of inflammasome signaling (IL-1 beta secretion) | THP-1 LPS/ATP IL-1B secretion, AlphaLISA, 16 h; stronger effect = lower value | activity change, % at 57.5 µM | hit rate 4.7% among 360,000; in the data active = activity change below about -50%; inconclusive = mostly about -30% to -49%; note: % is set by controls: 0 for no effect and ±100 for the full control effect
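Secreted IL-1B measured by AlphaLISA bead assay after 16 h compound exposure of THP-1 cells; compounds (final up to 57.5 uM) added 1 h before LPS (250 ng/mL) and ATP (1.25 mM) stimulation; lower signal means less secretion.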
SW480 rereplic: DNA re-replication induction in SW480 cells | SW480 DNA re-replication, Hoechst DNA content imaging, 48 h | Potency, µM (top dose mostly 46.1 µM), for inactives: top-dose re-replication activation, actives largely listed as activators | hit rate 1.8% among 340,000; note: potency is the fitted concentration of half-maximal effect; % of control where 0% means no effect; nearly all actives have a fitted effect of over 55% in size
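Image-based read-out: total Hoechst fluorescence of nuclei (405 nm excitation, 500-530 nm emission), with hits raising the fraction of high-intensity nuclei. SW480 colon cells incubated 48 hr with compounds at 37 C.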
An asterisk follows results filed as active; u = inconclusive; x = not tested or not shown; ! = not confirmed by another sample; [ ] = another dose, or the depositor's remark. Unless noted, calls come from the whole dose curve; as a rule, active = well fitted curve in the direction sought with a large enough effect; inconclusive = small, poorly fitted or top-dose-only effect, or another doubt; inactive = no such curve, though single readings can be large; an effect the other way counts as inactive or inconclusive.

SMILES	RORgamma inh	Gal4-VP16 FLuc	MCF10A rerep	IL-1B inflam inh	SW480 rereplic
Cc1nc(SCC(=O)NNC(=O)c2ccc(F)cc2)c2ccccc2n1	x	x	3%	8	-15%
CCCn1cc(SCC(=O)Nc2nnc(C)s2)c2ccccc21	u	-2%	7%	37	-12%
Cc1ccc(Cl)cc1NC(=S)N(Cc1cccs1)C1CCCC1	18µM*	u	0%	-15	14%
CC(C)C(=O)N1CCC1(C)C(=O)Nc1ccc(-n2cccc2)cc1 (configuration not stated)	x	x	x	-12	x
Cc1cccc(C)c1NC(=O)C(c1ccccc1)n1c(-c2ccccc2)nc2ccccc21 (configuration not stated)	x	x	x	-19	x
COc1ccc([C@H]2CC(=O)C[C@@H](CCn3cc(C)nn3)O2)cc1	x	x	x	43	x
CCCCN(C)CCCNC(=O)CN1C(=O)CSc2ccc(S(=O)(=O)N3CCOCC3)cc21	0%	-18%	u	-96*	u
COc1ccc(N2CCN(c3cc(C(=O)Nc4cc(OC)c(OC)c(OC)c4)ncn3)CC2)cc1OC	x	x	x	34	x
CC1CCN(S(=O)(=O)c2cc(C(=O)N3CCN(c4ncccn4)CC3)ccc2Br)CC1	33%	7.1µM*	17%	-18	0%
CCOC(=O)c1cc(S(=O)(=O)Nc2ccc(F)cc2F)cn1C	2%	-2%	9%	17	5%
C#CCOc1ccc(C2C3=C(COC3=O)Nc3cc4c(cc32)OCO4)cc1OC (configuration not stated)	-22%	-2%	u	45	0.52µM*
COc1ccc2[nH]c3c(c2c1)CCN1C(=O)C(CC(=O)NC/C=C(\C)CCC=C(C)C)C[C@H](C(=O)N2CCOCC2)[C@@]31CCC1CCCC1 (some centres not stated)	x	x	-3%	12	-8%
CNc1nc(Cl)nc2c1ncn2CC(COC(=O)C(C)(C)C)COC(=O)C(C)(C)C	4%	-11%	x	x	x
Cc1[nH]c2ccccc2c1C(C[N+](=O)[O-])c1ccco1 (configuration not stated)	-1%	-8%	13%	4	u
CCOC(=O)c1c(-c2ccc(C)o2)csc1NC(=O)CN1CCCCC1	-6%	2%	23µM*	u	1%
O=C(CCSCCC(=O)NN=Cc1ccccc1O)NN=Cc1ccccc1O	x	x	16µM*	29	-5%
CCCNC(=O)OC[C@@H]1O[C@H](CCON=C(C)C)C=C[C@@H]1Oc1ccc(OC)cc1	1%[10 µM]	-1%[10 µM]	x	x	x
S=C(c1cn(CCOc2cccc3ccccc23)c2ccccc12)N1CCCC1	11µM*	u	u	-6	u
CCCCn1c(-c2cc(Cl)ccc2OC)n[nH]c1=S	3.2µM*	10µM*	0%	0	u
O=C1C=CC(=O)N1c1ccccn1	x	x	-24%	-2	0%
Cc1ccc(C(=O)NCC(C)(C)N2CCOCC2)s1	-1%	5%	u	14	-4%
COc1ccc2cc3cc(C(=O)NCCN4CCN(c5ccccc5F)CC4)oc3nc2c1	u	-13%	u	-18	u
CCOC(=O)c1ccc(COc2ccc(C(C)C)cc2)o1	-38%	-10%	u	5	-31%
O=C(CSc1nc2ccccc2c(=O)n1CCCN1CCOCC1)Nc1cccc(S(=O)(=O)N2CCCCCC2)c1	u	-23%	u	-53*	u
CC(=O)c1sc(NC(=O)CN2C(=O)C3CC=CCC3C2=O)nc1-c1ccccc1 (configuration not stated)	x	x	4%	-14	-3%
SMILES	RORgamma inh	Gal4-VP16 FLuc	MCF10A rerep	IL-1B inflam inh	SW480 rereplic
Cc1cc(=O)c2ccccc2n1CC(=O)NCc1ccccc1	u	u	u	12	-2%
COc1cccc(C(=O)O/N=C(\N)Cc2ccc(Cl)cc2)c1	-38%	13µM*	-10%	-9	-5%
Cc1cccc(NC(=O)C2CCN(S(=O)(=O)c3cccc4nsnc34)CC2)c1	25%	-6%	0%	-10	-10%
CC(CCc1ccccc1)NC(=O)CN1CCSc2ccccc21 (configuration not stated)	32%	7%	5%	-78*	11%
O=C(CC1(O)C(=O)Nc2ccccc21)c1ccc2c(c1)OCO2 (configuration not stated)	-13%	-1%	7%	0	0%
COc1ccc(S(=O)(=O)NC(=O)C2(C)CCN2C(=O)C2(c3ccc(Cl)cc3)CCC2)cc1 (configuration not stated)	x	x	x	50	x
O=C(N/N=C1/C[C@@H](O)[C@@H](O)[C@@H]2[C@@H]3C(=O)N(c4cccc(Oc5ccccc5)c4)C(=O)[C@H]3CC[C@@H]12)OCc1ccccc1	4%[10 µM]	-8%[10 µM]	x	x	x
COC(=O)N/N=C/c1ccc(OS(=O)(=O)c2ccc(C)cc2)c(OC)c1	37%	-6%	-3%	-72*	-10%
Cc1ccc(C)c(C(O)c2ncc(-c3ccc(C(F)(F)F)cc3)[nH]2)c1 (configuration not stated)	x	x	x	-16	x
COc1ccc(C(=O)C2CCCN(Cc3cccn3-c3nccs3)C2)cc1F (configuration not stated)	-8%	1%	-1%	-84*	19%
Oc1c(Br)cc(Br)cc1CNc1ccc(F)cc1	-45%	1%	u	-86*	0%
COc1cc2c(cc1NC(=O)COC(=O)[C@@H](NC(=O)c1ccccc1F)C(C)C)oc1ccccc12	10µM*	11µM*	-1%	0	-14%
O=C(CSc1ccccc1)N/N=C/c1ccccc1O	0.63µM*	1.6µM*	10%	144	u
COc1ccccc1/C=N/NC(=O)CC(=O)NCc1ccccc1	1%	-7%	-4%	-51*	0%
COc1ccc(C(=O)Nc2ccc(Cl)c(S(=O)(=O)N3CCOCC3)c2)cc1	x	x	u	-75*	3%
O=C(NCCc1ccccc1)c1ccc(-c2ccc(F)cc2)o1	11%	1%[10 µM]	9%	-54*	u
NNC(=O)c1cc(-c2ccc(N)cc2)nc2ccc(Br)cc12	10µM*	u	3%	-20	1%
Cc1ccc2c(CN(C)Cc3cccc(Cl)c3)cc(=O)oc2c1C	30%	-4%	21µM*	-12	3%
CCN(CC(=O)Nc1ccc2c(c1)OCCO2)C(=O)c1cc(=O)[nH]c2ccccc12	x	x	9%	-1	-1%
COc1ccc(NC(=O)C2CCN(c3cc(C)nc(-c4ccccc4)n3)CC2)cc1	29%	-6%	16%	-6	-4%
CCOc1ccc(/C=C/C(O)=C2/C(=O)N(C)C3(C)CC2c2ccccc2O3)cc1OC (configuration not stated)	u	5%[10 µM]	u	-101*	13µM*
CCCCCCCCNC(C)C(O)c1ccc(SC(C)C)cc1 (configuration not stated)	11µM*!	u	24µM*!	-86*	u
O=C(CSc1nccn1-c1ncc(C(F)(F)F)cc1Cl)c1ccc(Cl)cc1	16µM*	u	7%	-1	1%[9.22 µM]
